Measured values from PubChem BioAssay AID1159580 (chemical genetic matrix, 2015).
Screen size: about 5,500 compounds; about 2,000 (36%) were called active. Another 18% or so got no clear call; they are omitted. Cut-off read from the data, not from the text of the source: active = normalized growth mostly below about 0.91 (no sharp cut-off); inconclusive = no clear call, values can overlap the other calls; inactive = mostly above about 0.92. The list shows a part of the results.

Assay: chemical genetic growth profiling, strain panel (AID 1159580);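 note: tested at 20 µM; growth read once vehicle control cultures reached saturation at 30 °C; 1 = growth at the plate median or of vehicle wells; lower values mean less growth of the strain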
Conditions: growth OD

Measured: normalized growth

CC(=O)C1=C(O)C2C3c4c[nH]c5cccc(c45)CC3C(C)(C)N2C1=O (stereo unspecified)
inactive: S. cerevisiae deletion strains, locus YAL013W, strain DEP1, hits give low values 0.994 | S. cerevisiae deletion strains, locus YBR021W, strain FUR4, hits give low values 0.983 | S. cerevisiae deletion strains, locus YBR229C, strain ROT2, hits give low values 0.997 | S. cerevisiae deletion strains, locus YCL029C, strain bik1, hits give low values 1 | S. cerevisiae deletion strains, locus YDL035C, strain GPR1, hits give low values 1.01 | S. cerevisiae deletion strains, locus YDL074C, strain BRE1, hits give low values 1.01 | S. cerevisiae deletion strains, locus YDL101C, strain DUN1, hits give low values 1.01 | S. cerevisiae deletion strains, locus YDL134C, strain PPH21, hits give low values 1 | S. cerevisiae deletion strains, locus YDL185W, strain tfp1, hits give low values 0.995 | S. cerevisiae deletion strains, locus YDL192W, strain arf1, hits give low values 1 | S. cerevisiae deletion strains, locus YDR101C, strain arx1, hits give low values 0.995 | S. cerevisiae deletion strains, locus YDR150W, strain NUM1, hits give low values 1.01 | S. cerevisiae deletion strains, locus YDR162C, strain NBP2, hits give low values 0.993 | S. cerevisiae deletion strains, locus YDR318W, strain mcm21, hits give low values 1.01 | S. cerevisiae deletion strains, locus YDR388W, hits give low values 1 | S. cerevisiae deletion strains, locus YDR502C, strain sam2, hits give low values 1.01 | S. cerevisiae deletion strains, locus YEL061C, strain CIN8, hits give low values 0.989 | S. cerevisiae deletion strains, locus YER110C, hits give low values 1.01 | S. cerevisiae deletion strains, locus YER155C, strain BEM2, hits give low values 1 | S. cerevisiae deletion strains, locus YER167W, strain BCK2, hits give low values 1.01 | S. cerevisiae deletion strains, locus YGL078C, strain dbp3, hits give low values 1 | S. cerevisiae deletion strains, locus YGL086W, strain mad1, hits give low values 1.01 | S. cerevisiae deletion strains, locus YGL248W, strain PDE1, hits give low values 0.997 | S. cerevisiae deletion strains, locus YGR078C, strain PAC10, hits give low values 0.975 | S. cerevisiae deletion strains, locus YGR135W, strain pre9, hits give low values 0.993 | S. cerevisiae deletion strains, locus YGR229C, strain SMI1, hits give low values 0.971 | S. cerevisiae deletion strains, locus YGR252W, strain gcn5, hits give low values 1.04 | S. cerevisiae deletion strains, locus YHR030C, strain SLT2, hits give low values 1.01 | S. cerevisiae deletion strains, locus YHR079C, strain IRE1 (second series), hits give low values 1.02 | S. cerevisiae deletion strains, locus YHR094C, strain hxt1, hits give low values 1 | S. cerevisiae deletion strains, locus YHR129C, strain ARP1, hits give low values 1 | S. cerevisiae deletion strains, locus YHR200W, strain rpn10, hits give low values 1.01 | S. cerevisiae deletion strains, locus YIL066C, strain RNR3, hits give low values 1.04 | S. cerevisiae deletion strains, locus YIL073C, strain SPO22, hits give low values 1.07 | S. cerevisiae deletion strains, locus YIL125W, strain kgd1, hits give low values 1 | S. cerevisiae deletion strains, locus YIR030C, strain dcg1, hits give low values 1 | S. cerevisiae deletion strains, locus YJL095W, strain BCK1, hits give low values 1 | S. cerevisiae deletion strains, locus YJL134W, strain LCB3, hits give low values 1.01 | S. cerevisiae deletion strains, locus YJL168C, strain set2, hits give low values 1.01 | S. cerevisiae deletion strains, locus YJL187C, strain SWE1 (second series), hits give low values 1.01 | S. cerevisiae deletion strains, locus YJR043C, strain POL32, hits give low values 1.01 | S. cerevisiae deletion strains, locus YJR075W, strain HOC1, hits give low values 1 | S. cerevisiae deletion strains, locus YKL009W, strain mrt4, hits give low values 1.03 | S. cerevisiae deletion strains, locus YKL068W, hits give low values 1 | S. cerevisiae deletion strains, locus YKL085W, strain MDH1 (second series), hits give low values 0.994 | S. cerevisiae deletion strains, locus YKL085W, strain MDH1, hits give low values 0.994 | S. cerevisiae deletion strains, locus YKL190W, strain CNB1, hits give low values 0.99 | S. cerevisiae deletion strains, locus YKR001C, strain vps1, hits give low values 1 | S. cerevisiae deletion strains, locus YLR039C, strain RIC1, hits give low values 0.979 | S. cerevisiae deletion strains, locus YLR058C, strain SHM2, hits give low values 1 | S. cerevisiae deletion strains, locus YLR102C, strain apc9, hits give low values 1.01 | S. cerevisiae deletion strains, locus YLR262C, strain YPT6, hits give low values 0.97 | S. cerevisiae deletion strains, locus YLR268W, strain sec22, hits give low values 0.995 | S. cerevisiae deletion strains, locus YLR330W, strain CHS5, hits give low values 0.992 | S. cerevisiae deletion strains, locus YLR342W, strain FKS1 (second series), hits give low values 1.02 | S. cerevisiae deletion strains, locus YLR371W, strain rom2, hits give low values 1.01 | S. cerevisiae deletion strains, locus YLR418C, strain cdc73, hits give low values 0.99 | S. cerevisiae deletion strains, locus YML016C, strain PPZ1, hits give low values 1 | S. cerevisiae deletion strains, locus YML032C, strain rad52, hits give low values 1.01 | S. cerevisiae deletion strains, locus YML124C, strain tub3, hits give low values 1 | S. cerevisiae deletion strains, locus YMR078C, strain ctf18, hits give low values 1 | S. cerevisiae deletion strains, locus YMR223W, strain ubp8, hits give low values 1.03 | S. cerevisiae deletion strains, locus YMR263W, strain SAP30, hits give low values 1.01 | S. cerevisiae deletion strains, locus YMR307W, strain GAS1, hits give low values 1.08 | S. cerevisiae deletion strains, locus YNL067W, strain RPL9B, hits give low values 1 | S. cerevisiae deletion strains, locus YNL128W, strain TEP1, hits give low values 0.998 | S. cerevisiae deletion strains, locus YNL153C, strain GIM3, hits give low values 0.999 | S. cerevisiae deletion strains, locus YNL233W, strain BNI4, hits give low values 1.01 | S. cerevisiae deletion strains, locus YNL250W, strain rad50, hits give low values 1.01 | S. cerevisiae deletion strains, locus YNL271C, strain bni1, hits give low values 1.01 | S. cerevisiae deletion strains, locus YNL298W, strain CLA4, hits give low values 0.998 | S. cerevisiae deletion strains, locus YNL307C, strain MCK1, hits give low values 1.02 | S. cerevisiae deletion strains, locus YNL322C, strain KRE1, hits give low values 1 | S. cerevisiae deletion strains, locus YNR052C, strain pop2, hits give low values 1.01 | S. cerevisiae deletion strains, locus YOL006C, strain TOP1, hits give low values 1.06 | S. cerevisiae deletion strains, locus YOL012C, strain htz1 0.841 | S. cerevisiae deletion strains, locus YOL147C, strain pex11, hits give low values 1.01 | S. cerevisiae deletion strains, locus YOR061W, strain CKA2, hits give low values 1 | S. cerevisiae deletion strains, locus YOR069W, strain VPS5, hits give low values 0.993 | S. cerevisiae deletion strains, locus YOR136W, strain idh2, hits give low values 1.01 | S. cerevisiae deletion strains, locus YOR144C, strain elg1, hits give low values 1 | S. cerevisiae deletion strains, locus YOR184W, strain ser1, hits give low values 1.03 | S. cerevisiae deletion strains, locus YOR316C, strain cot1, hits give low values 1 | S. cerevisiae deletion strains, locus YPL055C, strain LGE1, hits give low values 0.976 | S. cerevisiae deletion strains, locus YPL241C, strain CIN2, hits give low values 1.05 | S. cerevisiae deletion strains, locus YPR119W, strain clb2, hits give low values 1 | S. cerevisiae deletion strains, locus YPR141C, strain kar3, hits give low values 1 | S. cerevisiae deletion strains, locus YPR163C, strain tif3, hits give low values 1 | S. cerevisiae deletion strains, locus YPR167C, strain met16, hits give low values 1.01 | S. cerevisiae deletion strains, strain wtn01, hits give low values 0.995 | S. cerevisiae strains, strain wild type, hits give low values 0.971
